# Measurements as given in ChEMBL document CHEMBL5606460, “ASAP - DENV-2 NS2B-NS3 protease fluorescence single point” (2024).
# In all, about 2,000 compounds went through this assay and about 110 (5.5%) showed an effect of 50% or more. The full list was thinned out, with strong results kept by preference.
# Biological target: Genome polyprotein (dengue virus type 2) (UniProt P29990)
# [1] = Thailand/16681/1984, Concentration 25.0 uM, Number of replicates 1.0
smiles,measurement,setting,value
NCc1cccc(NC(=O)[C@@H](NC(=O)OCc2ccccc2)c2ccccc2)c1,inhibition,"Thailand/16681/1984, Concentration 49.5 uM, Number of replicates 2.0, Standard deviation 1.0300513707602847 %",0.869%
same,inhibition,"Thailand/16681/1984, Concentration 99.01 uM, Number of replicates 2.0, Standard deviation 0.7240873671299501 %",0.819%
same,inhibition,"Thailand/16681/1984, Concentration 198.0 uM, Number of replicates 2.0, Standard deviation 0.6193503939215136 %",0.644%
NCc1cccc(NC(=O)[C@@H](NC(=O)OCc2ccccc2)c2ccc(Br)cc2)c1,inhibition,"Thailand/16681/1984, Concentration 49.5 uM, Number of replicates 2.0, Standard deviation 0.0939294781157427 %",-4.11%
same,inhibition,"Thailand/16681/1984, Concentration 99.01 uM, Number of replicates 2.0, Standard deviation 0.02096957442071617 %",99.8%
same,inhibition,"Thailand/16681/1984, Concentration 198.0 uM, Number of replicates 2.0, Standard deviation 0.044447729264800756 %",99.8%
NCc1cccc(NC(=O)[C@@H](CCC(N)=O)NC(=O)OCc2ccccc2)c1,inhibition,"Thailand/16681/1984, Concentration 49.5 uM, Number of replicates 2.0, Standard deviation 0.6750820884014238 %",-3.1%
same,inhibition,"Thailand/16681/1984, Concentration 99.01 uM, Number of replicates 2.0, Standard deviation 2.465072002477128 %",-1.7%
same,inhibition,"Thailand/16681/1984, Concentration 198.0 uM, Number of replicates 2.0, Standard deviation 2.5897319885400165 %",-0.981%
CCCCCC(=O)N[C@H](C(=O)NCc1ccc(NC(=N)N)cc1)c1ccc(OCc2ccccc2)cc1,inhibition,"Thailand/16681/1984, Concentration 49.5 uM, Number of replicates 2.0, Standard deviation 0.35669280924008506 %",0.374%
same,inhibition,"Thailand/16681/1984, Concentration 99.01 uM, Number of replicates 2.0, Standard deviation 0.1951319007042223 %",2.1%
same,inhibition,"Thailand/16681/1984, Concentration 198.0 uM, Number of replicates 2.0, Standard deviation 2.320076788942105 %",11.9%
NCc1cccc(NC(=O)[C@@H](NC(=O)OCc2ccccc2)c2ccc(F)cc2)c1,inhibition,"Thailand/16681/1984, Concentration 49.5 uM, Number of replicates 2.0, Standard deviation 2.4011437232418986 %",-4.62%
same,inhibition,"Thailand/16681/1984, Concentration 99.01 uM, Number of replicates 2.0, Standard deviation 1.9050608177527883 %",-3.96%
same,inhibition,"Thailand/16681/1984, Concentration 198.0 uM, Number of replicates 2.0, Standard deviation 2.2061626239616485 %",-3.52%
NC(=O)c1cccc(NC(=O)[C@@H](NC(=O)OCc2ccccc2)c2ccc(OCc3ccccc3)cc2)c1,inhibition,"Thailand/16681/1984, Concentration 49.5 uM, Number of replicates 2.0, Standard deviation 9.041969593425012 %",3.65%
same,inhibition,"Thailand/16681/1984, Concentration 99.01 uM, Number of replicates 2.0, Standard deviation 1.1271011381219709 %",9.06%
same,inhibition,"Thailand/16681/1984, Concentration 198.0 uM, Number of replicates 2.0, Standard deviation 1.277025907644923 %",16%
NCc1cccc(NC(=O)Cc2ccc(OCc3ccccc3)cc2)c1,inhibition,"Thailand/16681/1984, Concentration 49.5 uM, Number of replicates 2.0, Standard deviation 0.3616312555788717 %",-3.09%
same,inhibition,"Thailand/16681/1984, Concentration 99.01 uM, Number of replicates 2.0, Standard deviation 0.27421312838327405 %",-2.89%
same,inhibition,"Thailand/16681/1984, Concentration 198.0 uM, Number of replicates 2.0, Standard deviation 0.0354621897496722 %",-1.31%
O=Cc1ccc(N2CCC(C(=O)N3CCC(=C4c5ccc(Cl)cc5CCc5cccnc54)CC3)CC2)cc1,inhibition,[1],-7.77%
Cc1cc(CO)c2cccc(Cc3cccc(C(=O)N4CC[C@@H](O)C4)c3)c2n1,inhibition,"Thailand/16681/1984, Concentration 49.95 uM, Number of replicates 2.0, Standard deviation 0.8940031033980441 %",-6.42%
same,inhibition,"Thailand/16681/1984, Concentration 99.9 uM, Number of replicates 2.0, Standard deviation 1.7851314545528572 %",-4.22%
Cc1cc(NC(=O)c2[nH]c([C@H]3CCCNC3)nc2C)n[nH]1,inhibition,"Thailand/16681/1984, Concentration 49.5 uM, Number of replicates 2.0, Standard deviation 0.1819338679741269 %",-0.694%
same,inhibition,"Thailand/16681/1984, Concentration 99.01 uM, Number of replicates 2.0, Standard deviation 0.4335851561467917 %",-1.03%
same,inhibition,"Thailand/16681/1984, Concentration 198.0 uM, Number of replicates 2.0, Standard deviation 0.7148425402027826 %",-1.18%
O=Cc1ccc(N2CCC(C(=O)Nc3nnc(Cl)cc3Br)CC2)cc1,inhibition,[1],33%
Cc1cc(CO)c2cccc(Cc3cccc(NC(=O)c4cccc(Cn5cncn5)c4)c3)c2n1,inhibition,"Thailand/16681/1984, Concentration 49.95 uM, Number of replicates 2.0, Standard deviation 0.03445572300723204 %",-2.36%
same,inhibition,"Thailand/16681/1984, Concentration 99.9 uM, Number of replicates 2.0, Standard deviation 1.2505418184916173 %",1.37%
O=Cc1ccc(N2CCC(C(=O)NCC(=O)c3ccccc3F)CC2)cc1,inhibition,[1],12.6%
O=Cc1ccc(N2CCC(C(=O)N[C@@H]3CCCN(Cc4ccccc4)C3)CC2)cc1,inhibition,[1],13.3%
CSCC[C@H](NC(=O)OC(C)(C)C)C(=O)N1CCC[C@H]1C(=O)N1CCNCC1,inhibition,"Thailand/16681/1984, Concentration 49.5 uM, Number of replicates 2.0, Standard deviation 0.18656479510110988 %",-1.01%
same,inhibition,"Thailand/16681/1984, Concentration 99.01 uM, Number of replicates 2.0, Standard deviation 0.6673278690655411 %",-1.03%
same,inhibition,"Thailand/16681/1984, Concentration 198.0 uM, Number of replicates 2.0, Standard deviation 0.6237960118923063 %",-0.61%
CNC(=O)C[C@@H](C)NS(=O)(=O)c1ccc(Oc2ccccc2Cl)cc1,inhibition,"Thailand/16681/1984, Concentration 49.5 uM, Number of replicates 2.0, Standard deviation 1.3030195128486834 %",0.058%
same,inhibition,"Thailand/16681/1984, Concentration 99.01 uM, Number of replicates 2.0, Standard deviation 1.4693139392091605 %",1.01%
same,inhibition,"Thailand/16681/1984, Concentration 198.0 uM, Number of replicates 2.0, Standard deviation 0.5754244321045655 %",1.94%
CCN(Cc1cnn(CC)c1)C(=O)C1CCN(c2ccc(C=O)cc2)CC1,inhibition,[1],12.7%
O=C(N[C@H](C(=O)O)c1ccc(OCc2ccccc2)cc1)OCc1ccccc1,inhibition,"Thailand/16681/1984, Concentration 49.5 uM, Number of replicates 2.0, Standard deviation 1.5755205914644184 %",1.16%
same,inhibition,"Thailand/16681/1984, Concentration 99.01 uM, Number of replicates 2.0, Standard deviation 1.1157080020325059 %",3.53%
same,inhibition,"Thailand/16681/1984, Concentration 198.0 uM, Number of replicates 2.0, Standard deviation 0.14215963415330513 %",10.6%
NCc1cccc(CNC(=O)[C@@H](NC(=O)OCc2ccccc2)c2ccc(OCc3ccccc3)cc2)c1,inhibition,"Thailand/16681/1984, Concentration 49.5 uM, Number of replicates 2.0, Standard deviation 0.05305782465339428 %",100%
same,inhibition,"Thailand/16681/1984, Concentration 99.01 uM, Number of replicates 2.0, Standard deviation 0.03132758391075349 %",99.6%
same,inhibition,"Thailand/16681/1984, Concentration 198.0 uM, Number of replicates 2.0, Standard deviation 0.04155072348555595 %",99.5%
NCc1ccc(NC(=O)[C@@H](NC(=O)OCc2ccccc2)c2ccc(OCc3ccccc3)cc2)cc1,inhibition,"Thailand/16681/1984, Concentration 49.5 uM, Number of replicates 2.0, Standard deviation 0.2921733335266154 %",1.85%
same,inhibition,"Thailand/16681/1984, Concentration 99.01 uM, Number of replicates 2.0, Standard deviation 0.5182536650923871 %",1.48%
same,inhibition,"Thailand/16681/1984, Concentration 198.0 uM, Number of replicates 2.0, Standard deviation 0.5806748336109616 %",1.92%
Cc1cc(CO)c2cccc(Cc3ccccc3C(=O)N(c3ncccn3)S(=O)(=O)c3ccc(N)cc3)c2n1,inhibition,"Thailand/16681/1984, Concentration 49.95 uM, Number of replicates 2.0, Standard deviation 1.284948840815395 %",27.7%
same,inhibition,"Thailand/16681/1984, Concentration 99.9 uM, Number of replicates 2.0, Standard deviation 0.4850893215235289 %",47.5%
Cc1cc(CO)c2cccc(CC(=O)NCc3ccc(S(N)(=O)=O)cc3)c2n1,inhibition,"Thailand/16681/1984, Concentration 49.95 uM, Number of replicates 2.0, Standard deviation 1.717051818740604 %",21.3%
same,inhibition,"Thailand/16681/1984, Concentration 99.9 uM, Number of replicates 2.0, Standard deviation 5.294472274247832 %",43.7%
Cc1cc(CO)c2cccc(Cc3cccc(C(=O)N(c4ncccn4)S(=O)(=O)c4ccc(N)cc4)c3)c2n1,inhibition,"Thailand/16681/1984, Concentration 49.95 uM, Number of replicates 2.0, Standard deviation 1.2554851591331873 %",27.5%
same,inhibition,"Thailand/16681/1984, Concentration 99.9 uM, Number of replicates 2.0, Standard deviation 1.7606970720097574 %",55.5%
Cc1cc(CO)c2cccc(NC(=O)NCc3ccc(N)cc3)c2n1,inhibition,"Thailand/16681/1984, Concentration 49.95 uM, Number of replicates 2.0, Standard deviation 1.081774899946809 %",4.55%
same,inhibition,"Thailand/16681/1984, Concentration 99.9 uM, Number of replicates 2.0, Standard deviation 2.6483447678271466 %",14.1%
Cc1cc(CO)c2cccc(CC(=O)N(c3ncccn3)S(=O)(=O)c3ccc(N)cc3)c2n1,inhibition,"Thailand/16681/1984, Concentration 49.95 uM, Number of replicates 2.0, Standard deviation 0.013152514133703636 %",99.6%
same,inhibition,"Thailand/16681/1984, Concentration 99.9 uM, Number of replicates 2.0, Standard deviation 0.02076996694616858 %",99.4%
Cc1cc(CO)c2cccc(Cc3cccc(C(=O)NCc4ccc(S(N)(=O)=O)cc4)c3)c2n1,inhibition,"Thailand/16681/1984, Concentration 49.95 uM, Number of replicates 2.0, Standard deviation 0.214877109175697 %",5.4%
same,inhibition,"Thailand/16681/1984, Concentration 99.9 uM, Number of replicates 2.0, Standard deviation 0.2579967069502225 %",18%
CC(=O)N[C@@H](CCCCN)C(=O)Nc1cccc(Cc2cccc3c(CO)cc(C)nc23)c1,inhibition,"Thailand/16681/1984, Concentration 49.95 uM, Number of replicates 2.0, Standard deviation 0.858525740782908 %",-3.5%
same,inhibition,"Thailand/16681/1984, Concentration 99.9 uM, Number of replicates 2.0, Standard deviation 1.064156674332285 %",6.38%
